In the library only some 4.1% were active in any assay of this set; here they are far more common.
PfM18AAP inh-1: PfM18AAP enzyme inhibition; 1.2% of 290,000 active; inhibition, % at 7.35 µM; recombinant PfM18AAP, H-Glu-NHMec fluorogenic cleavage; AID 1822;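 active means inhibition above the campaign mean inhibition over all tested compounds plus 3 SD, cut at about 28% in these data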
IDE cell activ: activators of human insulin-degrading enzyme in cells | P14735 | HEK cells, FAbeta-B cleavage, fluorescence polarization; 0% vehicle, 100% cell-free pure enzyme wells | activation, % at 5.96 µM | 0.073% of 340,000 active | AID 493087;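 active means activation above the mean of all tested compounds plus 3 SD, set per screening campaign, cut at about 17% in these data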
IDE inh: inhibits human insulin-degrading enzyme in HEK cells; P14735; inhibition, % at 5.59 µM; 0.41% of 320,000 active; FAbetaB cleavage, fluorescence polarization;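 active means percent inhibition above the average of all tested compounds plus 3 SD, set per screening campaign, cut at about 16% in these data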;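 further: IDE supplied by intact live HEK cells; FP after avidin binding of uncleaved biotin substrate so inhibition keeps polarization high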
CaV13 FRET inh: Primary screen for inhibitors of IQ motif and Ca2+-dependent inactivation inhibitor domain binding in CACNA1D, Förster resonance energy transfer in living cells, …. AID 743397. HEK cells, CFP/YFP FRET ICDI-IQ, plate reader, 10 min; percent FRET-ratio fall versus neutral wells. 0.098% of 340,000 active. inhibition, % at 12.3 µM;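 active means mean replicate inhibition of at least 30% and at least 1% of replicates passing that level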
ALR H2O2 inh: inhibitors of human sulfhydryl oxidase ALR. 3.8% of 290,000 active. purified ALR, DTT oxidation, H2O2 HRP-luminol luminescence. P55789. AID 485317. inhibition, % (test concentration not listed);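 active means mean replicate inhibition above about 79%, with every replicate also reaching it, limit read from the data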
Target sequence (P55789 whole entry, looked up): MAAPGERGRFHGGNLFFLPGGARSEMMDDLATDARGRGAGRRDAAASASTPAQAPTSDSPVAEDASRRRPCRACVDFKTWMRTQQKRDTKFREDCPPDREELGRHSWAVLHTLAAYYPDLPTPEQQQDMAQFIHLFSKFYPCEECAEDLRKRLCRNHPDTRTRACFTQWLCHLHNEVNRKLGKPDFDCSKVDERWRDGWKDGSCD
PolyA inhibitor: blocks polyadenylation in yeast reporter cells; AID 1875; activity score, % at 12 µM; S. cerevisiae SKY197-pL101 polyadenylation reporter, beta-gal luminescence; efflux-impaired pdr1/pdr3 knockout yeast; score 100 = 6 SD above DMSO; 0.02% of 300,000 active;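 active means lowest replicate activity score at least 50, where 100 means six control SD above control mean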;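 further: yeast exposed to compound for 9 h at 30 °C; higher score means more reporter readthrough which indicates perturbed polyadenylation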
PfM18AAP inh-2: PfM18AAP inhibition, confirmation; shares compounds with PfM18AAP inh-1; recombinant PfM18AAP, H-Glu-NHMec fluorogenic cleavage; inhibition, % at 7.35 µM; 28% of 2,400 active; AID 2170;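 active means mean inhibition over replicate wells above the hit cutoff set for the earlier primary screen, cut at about 29% in these data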
CTSL1 counter: Cathepsin L (human) inhibition, confirmation; inhibition, % at 5.96 µM; 2,400 tested, under 10 active; shares compounds with PfM18AAP inh-1; purified cathepsin L1, Z-Leu-Arg-MCA fluorescence; AID 2178;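 active means average inhibition across replicates above the hit cutoff set in the earlier primary screen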
A number is an active result; . = inactive; / = no result shown.

SMILES	PfM18AAP inh-1	IDE cell activ	IDE inh	CaV13 FRET inh	ALR H2O2 inh	PolyA inhibitor	PfM18AAP inh-2	CTSL1 counter
CC1(C)CC2CC(C)(CN2Cc2cccc([N+](=O)[O-])c2)C1 (stereo not drawn)	.	.	/	.	.	.	/	/
NNc1ccc2nncn2n1	40	.	.	.	.	.	39	.
O=C(Nc1ccncc1)C1COc2ccccc2O1 (stereo not drawn)	.	.	.	/	.	.	/	/
CSc1ccccc1NC(=O)CN(C)CC(=O)c1c(C)[nH]c2ccccc12	/	.	.	.	.	/	/	/
COc1cc(C(=O)NCC(c2cccs2)N2CCOCC2)ccc1OCc1ccccc1 (stereo not drawn)	/	/	/	.	/	/	/	/
O=C1OCCC1Sc1nnc(-c2ccc(F)cc2)n1Cc1ccccc1 (stereo not drawn)	.	.	.	.	.	.	/	/
O=C(CC1Sc2ccccc2NC1=O)Nc1cccnc1 (stereo not drawn)	.	.	.	.	.	.	/	/
COc1ccc(/C(C)=N/Nc2cccc(C(=O)O)c2)cc1OC	.	.	.	.	.	.	/	/
O=c1/c(=C/c2cccc3ccccc23)sc2ncnn12	43.7	.	.	.	.	.	35.4	.
Nc1cc(-c2cccc([N+](=O)[O-])c2)[nH]n1	.	.	.	.	.	.	/	/
CC(C)(C)C1CCc2c(sc(NC(=O)CSc3ncn[nH]3)c2C#N)C1 (stereo not drawn)	34	.	.	.	.	.	.	.
CCNc1nc(NCC)n2c(SCC(=O)N(CC)C3CCCCC3)nnc2n1	.	.	.	.	.	.	/	/
CCN(CC)c1ccc(/C=N/NC(=S)NC)c(O)c1	41	.	.	.	98	.	.	.
Cc1c(C)n(CC(O)CN(CCO)CCO)c2ccccc12 (stereo not drawn)	.	.	.	.	.	.	/	/
Cc1ccc(-c2nc(N/N=C/c3ccncc3)c3ccccc3n2)cc1	42.7	.	.	.	.	.	.	.
CC(C)N(C)S(=O)(=O)c1ccc(Cl)c(C(=O)O)c1	.	.	.	.	.	.	/	/
Cc1cc(C(=O)NC2CC(C)(C)Cc3c2cnn3-c2cccc(F)c2)nn1C (stereo not drawn)	.	.	.	.	.	.	/	/
CC(=O)Nc1ccccc1NC(=O)C/C(C)=N/NC(=O)c1ccccn1	41	.	.	.	.	.	.	.
Fc1ccc(-c2nnc(SCc3cccnc3)o2)cc1	.	/	.	.	.	.	/	/
C[C@@H]1CN([C@@H](C)CO)C(=O)CCCn2cc(nn2)CO[C@H]1CN(C)C(=O)C1CCCCC1	/	/	/	.	/	/	/	/
CC(C)(C)c1ccc(/C=N/Nc2nncn2N)cc1	51	.	/	.	.	.	.	.
COc1cc(C(=O)NCCNc2nc3c(C)cccc3cc2C#N)cc(OC)c1OC	/	/	/	.	/	/	/	/
O=C(N/N=C/c1ccc(O)c(O)c1)NC12CC3CC(CC(C3)C1)C2	48	.	.	.	99	.	.	.
COc1ccc(C2Nc3cccc4cccc(c34)N2)cc1Br	35	.	.	.	.	.	.	.
O=c1c2cccnc2[nH]c(=S)n1CCCN1CCN(c2ccc(F)cc2)CC1	.	.	.	.	.	.	/	/
CCCS(=O)(=O)N1CCCC(C(=O)NCCCN(C)Cc2ccccc2)C1 (stereo not drawn)	.	.	.	/	.	.	/	/
O=C(O)C1OC(Oc2cc3oc(-c4ccccc4)cc(=O)c3c(O)c2O)C(O)C(O)C1O (stereo not drawn)	44.4	.	.	.	.	.	.	.

Screens (PubChem BioAssay)
